Compounds without any hit were thinned out: in the full panel of roughly 79,000, 15% have a hit. Rule as the data show it: active = growth inhibition above about 70%; inactive = the rest. Where a SMILES comes first, the peptide text is derived from it. The star is where a group is joined. Boc = CC(C)(C)OC(=O)*; OtBu = CC(C)(C)O*
How the values were obtained:
[1] = NCI Yeast Anticancer Drug Screen. Data for the rad50 strain (AID 155);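 also: 0% = growth of vehicle-only cultures of the same strain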; conditions: S. cerevisiae rad50 strain growth inhibition; at 50.0 µM; stronger effect = higher value
Procedure, shortened: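 Compounds were tested on a yeast strain with an engineered DNA damage repair alteration; the reported value is growth inhibition normalised to vehicle treatment.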

[2] = NCI Yeast Anticancer Drug Screen. Data for the mec2-1 strain (AID 157); conditions: S. cerevisiae mec2-1 strain, at 50.0 µM, stronger effect = higher value
Procedure, shortened: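 Yeast mec2-1 mutant treated with compound. Readout: growth inhibition vs vehicle controls.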

[3] = NCI Yeast Anticancer Drug Screen. Data for the sgs1 mgt1 strain (AID 161);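 also: 0% = growth of cultures given vehicle only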; conditions: S. cerevisiae sgs1 mgt1 strain, at 50.0 µM, stronger effect = higher value
Procedure, shortened: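 Test agents were incubated with a DNA-repair-mutant yeast strain. Growth was then read and compared against vehicle-treated controls.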

[4] = NCI Yeast Anticancer Drug Screen. Data for the cln2 rad14 strain (AID 165);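 also: 0% = growth equal to vehicle treated cultures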; conditions: S. cerevisiae cln2 rad14 strain, at 50.0 µM, stronger effect = higher value
Procedure, shortened: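 cln2 rad14 yeast strain; compound exposure; growth inhibition read vs vehicle controls.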

[5] = NCI Yeast Anticancer Drug Screen. Data for the bub3 strain (AID 167); conditions: S. cerevisiae bub3 mutant strain, at 50.0 µM, stronger effect = higher value
Procedure, shortened: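 Growth of a checkpoint-deficient yeast mutant is measured after compound exposure. Values represent inhibition relative to vehicle.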

[6] = NCI Yeast Anticancer Drug Screen. Data for the mlh1 rad18 strain (AID 175); conditions: S. cerevisiae mlh1 rad18 strain growth inhibition; at 50.0 µM; stronger effect = higher value
Procedure, shortened: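 Yeast w/ defined DNA-repair lesions; compound exposure; growth vs vehicle controls → % inhibition.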

Measured: growth inhibition

O=S1(=O)C(Cl)c2ccccc2-c2ccccc2C1Cl (stereo not drawn)
inactive: [1] -1.35% | [2] -6.65% | [3] -10.4% | [4] 8.3% | [5] 5% | [6] -9.65%

CSc1cnc(N)s1
inactive: [1] 14.6% | [2] 14.8% | [3] 3% | [4] -13.1% | [5] -2.45% | [6] 32.4%

O=C(N/N=C/c1cccnc1)C(O)C(O)C(O)C(O)CO (stereo not drawn)
inactive: [1] -4.15% | [2] 8.9% | [3] 6.75% | [4] 7.6% | [5] -12.6% | [6] 11.9%

N#Cc1c(NC(=S)NC(=O)c2ccccc2)nc2c(c1-c1ccccc1)CCCC2
inactive: [1] 28% | [2] 17.9% | [3] 30.1% | [4] 1.05% | [5] 17.4% | [6] 21.6%

C/C=C(\C)C(=O)OC1CC(C)(O)C(=O)C(OC(=O)/C(C)=C/C)C2(C)CCC(O)(C(C)C)C12 (stereo not drawn)
inactive: [1] -27.2% | [2] -30.1% | [3] -34.7% | [4] -16.8% | [5] -15% | [6] -24.8%

C[N+](C)(C)CC(=O)c1ccc[nH]1
inactive: [1] 2.1% | [2] -11.2% | [3] 14.9% | [4] -0.8% | [5] 1.4% | [6] 13.1%

O=COCc1ccc2c(c1)OCO2
inactive: [1] 35.3% | [2] 36.9% | [3] 22.9% | [4] 15.2% | [5] 10.1% | [6] 27.8%

C=CC1(C)C(C)=C(C)C(C)=C1C
inactive: [1] 11.1% | [2] -4.2% | [3] -13.7% | [4] 18% | [5] -2% | [6] 9.4%

COc1ccc2c(=O)cc(-c3ccncc3)oc2c1OC
inactive: [1] 40.2% | [2] 7.8% | [3] -4.05% | [4] 2.3% | [5] -47% | [6] 31.2%

COC(=O)C1(Cc2ccccc2)Cc2ccccc2C1
inactive: [1] 24.7% | [2] 36.1% | [3] 36.4% | [4] 20.2% | [5] 55.4% | [6] 12.2%

CN(C)C(=O)CCCCC(=O)N(C)C
inactive: [1] 16.5% | [2] -5.2% | [3] 1.45% | [4] -14.7% | [5] 5.65% | [6] -22.2%

CCOC(=O)c1c(C(=O)OC)nc2n1-c1ccccc1OC2
inactive: [1] -16.2% | [2] -36.1% | [3] -14.4% | [4] -17.8% | [5] -17.4% | [6] -0.7%

CN(C)CCOC(=O)c1ccc(N)cc1
inactive: [1] -6.35% | [2] 1.6% | [3] -31.8% | [4] -19.6% | [5] 23.1% | [6] -8.35%

CCCC1CC(=O)NC(=O)C1C(=O)OC(C)(C)C (stereo not drawn)
inactive: [1] -13.1% | [2] -0.2% | [3] -8.65% | [4] 11% | [5] 9.85% | [6] -47.4%

CC(C)CC1=C(C(=O)c2ccoc2)CC(C)C1 (stereo not drawn)
inactive: [1] 6.55% | [2] -7.6% | [3] -18.9% | [4] 12.1% | [5] 25.9% | [6] -7.1%

NC(=O)C1=CCCC1
inactive: [1] 6% | [2] -0.1% | [3] 0.5% | [4] 10.2% | [5] 12.8% | [6] -3.3%

CCOC(=O)c1ccc(-n2nc(C)cc(Cl)c2=O)cc1
inactive: [1] 1.3% | [2] -11.2% | [3] 10.8% | [4] -43% | [5] 20.4% | [6] -4.8%

C=CCCCCCCCCC(=O)Nc1cc(Cl)ccc1C
inactive: [1] -0.25% | [2] -5% | [3] -10.4% | [4] -22.9% | [5] -10.8% | [6] -2.7%

CC(=O)Nc1ccccc1C=O
inactive: [1] -4.15% | [2] -7.95% | [3] 3.75% | [4] -15.3% | [5] -14.9% | [6] -5.55%

O=C(OC(c1ccc(Cl)cc1)c1ccc(Cl)cc1)C(c1ccc(Cl)cc1)c1ccc(Cl)cc1
inactive: [1] 15.5% | [2] 10.4% | [3] 14.8% | [4] -13.5% | [5] -3.35% | [6] 30.7%

Cc1ccc(OCCNCCO)cc1
inactive: [1] 23.3% | [2] -11.4% | [3] 6.3% | [4] 10.4% | [5] -1.2% | [6] 18.2%

COc1ccc(Cc2cc(O)c(OC)cc2O)cc1
inactive: [1] 5.55% | [2] 17.1% | [3] 38.4% | [4] -22.2% | [5] -3.75% | [6] 26.8%

CCCCCCOC(=O)C(C)(O)C(Cl)c1ccccc1 (stereo not drawn)
inactive: [1] 3.95% | [2] -0.45% | [3] -5.4% | [4] 3.9% | [5] 9.3% | [6] -10.2%

O=C(O)c1ccoc1-c1ccccc1
inactive: [1] 12.7% | [2] -6.05% | [3] 10.7% | [4] -26.9% | [5] -7.55% | [6] 22.2%

CCOC(=O)C(NC(=O)/C=C\C(=O)O)C(C)C (stereo not drawn)
inactive: [1] 3.7% | [2] 22.1% | [3] 2.55% | [4] 23.9% | [5] 15.4% | [6] 35.2%

CC1(C)OCC2OC=CC(=O)C2O1 (stereo not drawn)
inactive: [1] -8.65% | [2] -2.65% | [3] -0.4% | [4] 5.15% | [5] -14.1% | [6] -68.5%

COc1ccc(Br)cc1C1SCC(=O)N1c1nncs1 (stereo not drawn)
inactive: [1] 12% | [2] 7.7% | [3] 26.8% | [4] 11.2% | [5] 16.4% | [6] 23.8%

O=c1[nH]cc(C(F)(C(F)(F)F)C(F)(F)F)c(=O)[nH]1
inactive: [1] -21.9% | [2] -18.9% | [3] -24.6% | [4] -4.25% | [5] -25.3% | [6] -36.8%

COC(=O)CC1C=CC(OC)[C@@]2(C)C(=O)C(OC)=CC(=O)[C@@H]12 (stereo partly drawn)
inactive: [1] 8.7% | [2] -15.1% | [3] -11.4% | [4] 19.6% | [5] 2.4% | [6] -3.45%

Cc1ccc(Nc2ncnc3sc(SCc4ccccc4)nc23)cc1
inactive: [1] -34.5% | [2] -20.4% | [3] -24.2% | [4] 3.75% | [5] -24.6% | [6] -28.1%

Cc1cc([N+](=O)[O-])ccc1NC(=O)c1c(Cl)c(Cl)c(C(=O)Nc2ccc([N+](=O)[O-])cc2C)c(Cl)c1Cl
inactive: [1] 38.5% | [2] 28.1% | [3] 34.9% | [4] -34% | [5] 7.9% | [6] 45.1%

CC(=O)c1cccc(N)c1
inactive: [1] -26.9% | [2] -5.75% | [3] -20.4% | [4] -23.3% | [5] -15.8% | [6] 3.1%

COc1cccc2ccc(C(=O)c3ccccc3)nc12
inactive: [1] 34.2% | [2] -3.2% | [3] 7.8% | [4] 23.6% | [5] 28.2% | [6] 15.9%

CN1C(=O)C23CCCN2C(=O)C1(C)SC(=N)S3 (stereo not drawn)
inactive: [1] 2.35% | [2] 7.6% | [3] -2.55% | [4] -45.4% | [5] 2% | [6] 4.95%

CC1CCCCCN1CCC(=O)c1ccccc1 (stereo not drawn)
inactive: [1] 17.9% | [2] 25.1% | [3] 17.9% | [4] 19.2% | [5] 32.6% | [6] 8.65%

C=C(CC(=O)OC)C(=O)OC
inactive: [1] 12.3% | [2] -2.9% | [3] 8.45% | [4] 7.8% | [5] 4.15% | [6] 9.45%

CC(=O)N(C)CCCCCCN(C)C(C)=O
inactive: [1] 8.95% | [2] 8.05% | [3] 10.7% | [4] 3.05% | [5] 7.2% | [6] 9.35%

CC(C)(C)OC(=O)CC(NC(=O)OC(C)(C)C)C(=O)NC(Cc1ccccc1)C(N)=O (stereo not drawn) (Boc-Asp(OtBu)-Phe-NH2; configuration not given here)
inactive: [1] -23.1% | [2] 6.85% | [3] -3.85% | [4] 35.5% | [5] 13.5% | [6] -11.3%

CCO/C=C1/N=C(c2ccc3ccccc3c2)OC1=O
inactive: [1] 35.9% | [2] 9.8% | [3] 13.3% | [4] -23.7% | [5] -32.2% | [6] 14%

CC(C)(CN)C(=O)O
inactive: [1] -3.2% | [2] -6.95% | [3] -11.6% | [4] -17.1% | [5] -0.3% | [6] 9.75%

CS(=O)(=O)c1ccc2c(c1)-c1ccc([N+](=O)[O-])cc1C2=O
inactive: [1] 12.7% | [2] 8.8% | [3] 6.3% | [4] 1.65% | [5] -4% | [6] -0.9%

COC1=Cc2nc3ccccc3nc2OC1(C)C
inactive: [1] -13.2% | [2] 3.15% | [3] 10.6% | [4] -16.4% | [5] 17.8% | [6] 3.75%

NC(=O)NC(=O)Cc1ccc([N+](=O)[O-])cc1
inactive: [1] 5.1% | [2] 0.1% | [3] 5.1% | [4] -5.15% | [5] 6.25% | [6] -0.35%

From PubChem BioAssay (NCI)
